Assays:
Assay in all cases: log2 ratio of Biotin-Ahx-Ub-VS probe labelling (fragment/DMSO); higher = less target engagement (more negative = stronger competition), active = hit call of the paper (q ≤ 0.05, log2 ratio ≤ -1)
Settings in all cases: compound concentration: 200 uM; treatment time: 3 h
USP34 = USP34 (UniProt Q70CQ2)
Procedure, shortened: (§1)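 HEK293T lysate (495 µg per sample, in Tris/CHAPS/IGEPAL buffer with protease inhibitors) was treated in triplicate with fragment at 200 µM or with DMSO for 3 h. It was then treated with Biotin-Ahx-Ub-VS (0.5 µM final) for 1 h. Labelled DUBs were NeutrAvidin-enriched, digested with LysC and trypsin, and run by diaPASEF LC-MS/MS. Spectronaut label-free quantities were global-median-normalised. Values are average log2 ratios fragment/DMSO by unpaired t-test, using proteins with ≥2 unique peptides.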

USP36 = target: T1, USP36 (UniProt Q9P275)
T1 sequence (whole entry): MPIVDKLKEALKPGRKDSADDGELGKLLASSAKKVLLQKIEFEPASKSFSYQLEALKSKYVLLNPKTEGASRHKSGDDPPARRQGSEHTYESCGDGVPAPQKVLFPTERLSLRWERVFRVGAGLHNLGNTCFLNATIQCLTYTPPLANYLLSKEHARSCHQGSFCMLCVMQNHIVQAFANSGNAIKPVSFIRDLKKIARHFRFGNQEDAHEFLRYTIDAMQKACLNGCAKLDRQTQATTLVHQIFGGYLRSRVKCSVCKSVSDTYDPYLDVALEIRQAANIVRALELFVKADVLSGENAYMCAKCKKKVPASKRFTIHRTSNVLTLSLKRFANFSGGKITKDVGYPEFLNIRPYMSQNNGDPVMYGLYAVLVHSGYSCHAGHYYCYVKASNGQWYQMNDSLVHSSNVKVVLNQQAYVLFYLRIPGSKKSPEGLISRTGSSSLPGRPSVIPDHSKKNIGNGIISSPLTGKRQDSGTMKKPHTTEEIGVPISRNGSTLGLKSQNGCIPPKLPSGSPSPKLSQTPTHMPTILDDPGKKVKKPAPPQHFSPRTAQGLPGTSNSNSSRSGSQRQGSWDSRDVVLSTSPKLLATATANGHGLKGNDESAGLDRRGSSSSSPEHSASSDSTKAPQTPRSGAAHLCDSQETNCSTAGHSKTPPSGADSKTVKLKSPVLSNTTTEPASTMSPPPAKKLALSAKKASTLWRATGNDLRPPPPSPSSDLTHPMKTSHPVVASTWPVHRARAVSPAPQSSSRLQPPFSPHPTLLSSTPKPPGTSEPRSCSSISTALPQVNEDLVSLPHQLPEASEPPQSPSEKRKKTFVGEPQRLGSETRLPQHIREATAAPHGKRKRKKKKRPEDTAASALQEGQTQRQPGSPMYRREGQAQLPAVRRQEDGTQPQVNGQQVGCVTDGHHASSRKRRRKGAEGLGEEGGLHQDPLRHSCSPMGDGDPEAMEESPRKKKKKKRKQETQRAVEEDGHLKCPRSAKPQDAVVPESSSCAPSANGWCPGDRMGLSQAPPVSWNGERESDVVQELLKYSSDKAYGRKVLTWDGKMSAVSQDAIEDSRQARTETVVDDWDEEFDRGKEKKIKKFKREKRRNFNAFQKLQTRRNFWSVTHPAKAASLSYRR
Procedure, shortened: as §1

USP38 = target: T2, USP38 (UniProt Q8NB14)
T2 sequence (whole entry): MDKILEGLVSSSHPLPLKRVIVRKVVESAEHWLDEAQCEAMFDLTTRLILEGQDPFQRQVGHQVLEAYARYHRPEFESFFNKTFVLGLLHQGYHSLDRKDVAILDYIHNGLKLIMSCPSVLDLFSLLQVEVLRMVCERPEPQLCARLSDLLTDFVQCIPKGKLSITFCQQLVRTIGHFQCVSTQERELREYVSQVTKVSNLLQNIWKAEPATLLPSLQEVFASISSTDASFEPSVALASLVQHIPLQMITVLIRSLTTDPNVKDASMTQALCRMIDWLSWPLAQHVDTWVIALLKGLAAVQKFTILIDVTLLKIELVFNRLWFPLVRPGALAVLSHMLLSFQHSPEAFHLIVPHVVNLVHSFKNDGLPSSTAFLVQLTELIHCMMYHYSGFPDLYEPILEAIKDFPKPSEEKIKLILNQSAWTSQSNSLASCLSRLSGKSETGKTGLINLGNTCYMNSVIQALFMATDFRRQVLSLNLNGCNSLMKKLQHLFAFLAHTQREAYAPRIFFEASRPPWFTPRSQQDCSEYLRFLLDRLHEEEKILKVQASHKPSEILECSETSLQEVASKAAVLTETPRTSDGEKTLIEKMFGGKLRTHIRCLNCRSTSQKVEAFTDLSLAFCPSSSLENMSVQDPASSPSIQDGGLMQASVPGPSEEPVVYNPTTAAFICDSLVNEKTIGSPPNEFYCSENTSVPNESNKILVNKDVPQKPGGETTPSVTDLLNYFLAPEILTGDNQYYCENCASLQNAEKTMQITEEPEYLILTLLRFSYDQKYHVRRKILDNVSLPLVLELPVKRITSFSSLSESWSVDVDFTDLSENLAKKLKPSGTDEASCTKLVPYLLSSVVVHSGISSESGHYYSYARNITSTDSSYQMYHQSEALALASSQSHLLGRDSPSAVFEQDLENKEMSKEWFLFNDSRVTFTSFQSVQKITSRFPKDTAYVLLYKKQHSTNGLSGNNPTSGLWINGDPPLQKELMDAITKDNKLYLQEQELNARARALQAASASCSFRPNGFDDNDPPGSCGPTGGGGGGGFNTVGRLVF
Procedure, shortened: as §1

USP39 = target: T3, USP39 (UniProt Q53GS9)
T3 sequence (whole entry): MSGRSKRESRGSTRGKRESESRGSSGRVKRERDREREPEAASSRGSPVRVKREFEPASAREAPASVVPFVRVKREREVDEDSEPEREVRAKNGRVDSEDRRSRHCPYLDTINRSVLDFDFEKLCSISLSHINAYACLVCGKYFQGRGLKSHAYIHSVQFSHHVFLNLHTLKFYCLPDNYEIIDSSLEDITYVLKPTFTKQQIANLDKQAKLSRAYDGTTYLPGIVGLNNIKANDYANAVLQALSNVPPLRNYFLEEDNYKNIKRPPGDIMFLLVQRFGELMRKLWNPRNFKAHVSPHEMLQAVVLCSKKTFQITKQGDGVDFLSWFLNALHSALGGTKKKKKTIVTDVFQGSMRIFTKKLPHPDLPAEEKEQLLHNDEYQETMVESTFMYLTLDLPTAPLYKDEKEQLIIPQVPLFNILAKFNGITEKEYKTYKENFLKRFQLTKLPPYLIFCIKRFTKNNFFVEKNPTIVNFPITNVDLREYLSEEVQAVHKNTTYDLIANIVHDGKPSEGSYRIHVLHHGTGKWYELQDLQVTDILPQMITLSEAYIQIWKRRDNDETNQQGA
Procedure, shortened: as §1

USP4 = target: T4, USP4 (UniProt Q13107)
T4 sequence (whole entry): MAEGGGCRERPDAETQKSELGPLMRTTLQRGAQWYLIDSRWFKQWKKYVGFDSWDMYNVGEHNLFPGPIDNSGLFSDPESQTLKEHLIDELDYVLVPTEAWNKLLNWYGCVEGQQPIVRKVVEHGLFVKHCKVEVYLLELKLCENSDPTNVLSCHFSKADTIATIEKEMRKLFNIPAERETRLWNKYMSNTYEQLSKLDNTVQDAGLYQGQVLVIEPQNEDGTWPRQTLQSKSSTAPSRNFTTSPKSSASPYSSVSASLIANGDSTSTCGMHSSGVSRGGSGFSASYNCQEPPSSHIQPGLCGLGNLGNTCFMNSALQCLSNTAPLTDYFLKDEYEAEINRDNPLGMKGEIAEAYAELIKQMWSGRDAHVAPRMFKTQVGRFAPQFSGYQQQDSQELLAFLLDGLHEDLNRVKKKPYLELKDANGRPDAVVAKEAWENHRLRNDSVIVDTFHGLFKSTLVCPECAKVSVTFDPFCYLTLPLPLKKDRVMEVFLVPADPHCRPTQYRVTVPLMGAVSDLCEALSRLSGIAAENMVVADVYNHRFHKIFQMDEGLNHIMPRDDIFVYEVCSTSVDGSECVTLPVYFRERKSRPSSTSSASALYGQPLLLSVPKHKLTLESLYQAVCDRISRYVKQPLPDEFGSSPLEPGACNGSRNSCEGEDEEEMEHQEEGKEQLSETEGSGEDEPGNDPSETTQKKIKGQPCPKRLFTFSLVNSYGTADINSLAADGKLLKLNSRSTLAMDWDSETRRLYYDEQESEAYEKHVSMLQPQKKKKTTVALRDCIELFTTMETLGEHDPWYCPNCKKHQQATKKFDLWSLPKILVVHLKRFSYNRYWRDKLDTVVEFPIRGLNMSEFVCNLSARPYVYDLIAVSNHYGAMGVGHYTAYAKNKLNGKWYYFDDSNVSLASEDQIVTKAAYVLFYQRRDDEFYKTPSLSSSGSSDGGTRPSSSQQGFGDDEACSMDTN
Procedure, shortened: as §1

Measured: log2 ratio of Biotin-Ahx-Ub-VS probe labelling

Chain of USP34 (Q70CQ2 whole entry, the tested form may be a part): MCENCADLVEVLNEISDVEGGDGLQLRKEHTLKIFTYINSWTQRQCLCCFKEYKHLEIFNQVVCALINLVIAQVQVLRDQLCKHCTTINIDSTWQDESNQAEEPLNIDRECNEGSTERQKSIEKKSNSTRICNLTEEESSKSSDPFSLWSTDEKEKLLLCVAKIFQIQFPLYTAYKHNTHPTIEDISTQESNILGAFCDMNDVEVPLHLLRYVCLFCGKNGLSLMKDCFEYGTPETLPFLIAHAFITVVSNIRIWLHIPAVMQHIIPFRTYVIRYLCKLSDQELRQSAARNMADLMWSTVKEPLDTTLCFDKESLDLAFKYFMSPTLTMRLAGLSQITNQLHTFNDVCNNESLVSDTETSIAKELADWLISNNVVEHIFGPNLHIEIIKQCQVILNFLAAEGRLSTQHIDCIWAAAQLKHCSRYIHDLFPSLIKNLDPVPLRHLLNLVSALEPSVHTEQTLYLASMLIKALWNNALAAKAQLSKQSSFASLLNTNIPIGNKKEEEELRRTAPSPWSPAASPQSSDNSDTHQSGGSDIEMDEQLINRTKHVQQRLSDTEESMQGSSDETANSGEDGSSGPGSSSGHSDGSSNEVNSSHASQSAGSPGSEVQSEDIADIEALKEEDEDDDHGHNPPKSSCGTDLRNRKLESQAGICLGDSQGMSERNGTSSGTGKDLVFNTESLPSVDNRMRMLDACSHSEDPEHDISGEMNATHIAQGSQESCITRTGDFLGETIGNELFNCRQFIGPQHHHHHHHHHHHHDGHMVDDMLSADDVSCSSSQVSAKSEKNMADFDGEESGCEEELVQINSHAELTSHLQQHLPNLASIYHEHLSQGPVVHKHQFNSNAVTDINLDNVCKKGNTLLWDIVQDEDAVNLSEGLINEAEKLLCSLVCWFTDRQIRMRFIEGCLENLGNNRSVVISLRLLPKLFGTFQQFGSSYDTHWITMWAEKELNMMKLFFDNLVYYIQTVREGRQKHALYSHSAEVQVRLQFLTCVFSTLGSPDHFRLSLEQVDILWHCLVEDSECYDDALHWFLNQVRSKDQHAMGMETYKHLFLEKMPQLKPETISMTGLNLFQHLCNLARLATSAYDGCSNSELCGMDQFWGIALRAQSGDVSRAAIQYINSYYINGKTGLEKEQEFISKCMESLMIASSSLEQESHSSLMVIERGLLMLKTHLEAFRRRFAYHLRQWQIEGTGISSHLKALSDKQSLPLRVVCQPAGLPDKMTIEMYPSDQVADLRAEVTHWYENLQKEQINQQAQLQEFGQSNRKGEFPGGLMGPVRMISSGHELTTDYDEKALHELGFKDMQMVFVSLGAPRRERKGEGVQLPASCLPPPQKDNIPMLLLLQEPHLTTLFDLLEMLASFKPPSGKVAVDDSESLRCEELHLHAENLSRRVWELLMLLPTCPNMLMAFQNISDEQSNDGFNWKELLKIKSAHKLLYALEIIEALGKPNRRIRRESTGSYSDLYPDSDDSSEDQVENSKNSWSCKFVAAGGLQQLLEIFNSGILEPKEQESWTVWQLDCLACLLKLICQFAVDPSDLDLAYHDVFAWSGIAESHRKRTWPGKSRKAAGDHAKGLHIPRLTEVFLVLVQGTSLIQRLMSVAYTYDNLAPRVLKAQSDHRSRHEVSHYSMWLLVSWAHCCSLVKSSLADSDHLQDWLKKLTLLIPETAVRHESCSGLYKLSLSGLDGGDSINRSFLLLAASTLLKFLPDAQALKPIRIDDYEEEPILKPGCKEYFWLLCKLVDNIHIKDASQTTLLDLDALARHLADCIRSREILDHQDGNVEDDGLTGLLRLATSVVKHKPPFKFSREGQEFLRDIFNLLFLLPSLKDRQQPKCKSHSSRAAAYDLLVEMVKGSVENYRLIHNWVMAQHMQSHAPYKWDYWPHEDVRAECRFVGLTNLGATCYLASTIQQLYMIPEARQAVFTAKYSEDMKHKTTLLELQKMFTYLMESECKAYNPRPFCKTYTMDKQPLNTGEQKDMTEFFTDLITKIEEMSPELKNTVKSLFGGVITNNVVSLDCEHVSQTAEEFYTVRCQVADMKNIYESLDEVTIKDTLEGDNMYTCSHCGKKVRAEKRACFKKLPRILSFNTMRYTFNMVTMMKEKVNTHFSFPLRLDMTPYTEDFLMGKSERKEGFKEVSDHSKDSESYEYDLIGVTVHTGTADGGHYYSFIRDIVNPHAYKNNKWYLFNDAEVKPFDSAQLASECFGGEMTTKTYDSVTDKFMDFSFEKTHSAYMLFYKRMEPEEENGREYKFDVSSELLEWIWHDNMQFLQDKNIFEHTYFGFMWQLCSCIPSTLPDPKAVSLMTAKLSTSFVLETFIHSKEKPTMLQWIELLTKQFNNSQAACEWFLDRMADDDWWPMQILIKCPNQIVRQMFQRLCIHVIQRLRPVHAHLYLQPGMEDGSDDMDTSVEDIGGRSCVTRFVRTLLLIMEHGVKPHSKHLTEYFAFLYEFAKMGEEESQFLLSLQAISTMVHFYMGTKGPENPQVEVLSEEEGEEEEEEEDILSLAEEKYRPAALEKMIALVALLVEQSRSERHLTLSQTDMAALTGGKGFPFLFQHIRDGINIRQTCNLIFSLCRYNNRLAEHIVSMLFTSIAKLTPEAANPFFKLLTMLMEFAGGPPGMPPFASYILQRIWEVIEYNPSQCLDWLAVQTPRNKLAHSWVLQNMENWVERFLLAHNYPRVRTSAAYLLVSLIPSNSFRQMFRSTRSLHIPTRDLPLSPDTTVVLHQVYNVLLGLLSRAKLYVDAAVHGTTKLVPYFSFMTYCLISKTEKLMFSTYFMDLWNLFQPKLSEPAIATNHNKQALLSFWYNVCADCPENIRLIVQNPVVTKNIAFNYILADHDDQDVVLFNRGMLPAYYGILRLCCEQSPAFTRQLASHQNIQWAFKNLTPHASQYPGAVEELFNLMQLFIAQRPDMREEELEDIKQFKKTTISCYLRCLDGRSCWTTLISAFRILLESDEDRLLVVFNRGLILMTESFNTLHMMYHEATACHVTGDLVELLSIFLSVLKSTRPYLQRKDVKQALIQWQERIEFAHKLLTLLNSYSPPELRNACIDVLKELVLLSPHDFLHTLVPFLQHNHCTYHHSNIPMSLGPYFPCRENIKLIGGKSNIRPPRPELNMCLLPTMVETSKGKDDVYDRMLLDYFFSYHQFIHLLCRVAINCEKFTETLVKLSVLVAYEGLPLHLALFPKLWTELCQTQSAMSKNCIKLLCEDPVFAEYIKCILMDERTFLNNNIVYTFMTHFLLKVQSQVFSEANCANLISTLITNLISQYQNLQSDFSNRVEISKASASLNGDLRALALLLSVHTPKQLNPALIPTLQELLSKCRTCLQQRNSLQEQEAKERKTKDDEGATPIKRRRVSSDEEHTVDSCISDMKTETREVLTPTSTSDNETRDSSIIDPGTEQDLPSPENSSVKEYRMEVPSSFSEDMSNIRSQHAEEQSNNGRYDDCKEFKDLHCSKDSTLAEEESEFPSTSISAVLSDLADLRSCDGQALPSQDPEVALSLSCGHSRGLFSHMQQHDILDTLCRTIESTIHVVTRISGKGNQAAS

Cc1cccc(N(CCC#N)C(=O)CCl)c1C
inactive: USP34 -0.119 | USP36 -0.0707 | USP38 -0.0489 | USP39 -0.305 | USP4 0.163

Source: the supplement of paper PMC11732987, “Enantioselective OTUD7B fragment discovery through chemoproteomics screening and high-throughput optimisation” (Communications Chemistry, 2025)
